Here are results for 40 compounds from PubChem BioAssay (EPA / NIEHS).

The source made the active and inactive calls. Rule for the calls: active = hit-call score of the fitted dose curve at least 0.9, where 1 is the maximum; inactive = score below 0.9.

A short description of the experiment: ATG_BRE_CIS: Attagene CIS-FACTORIAL HepG2 Assay for human Bone Morphogenetic Protein (BMP) Response Element (BRE) (AID 2282933). The settings on record: HepG2 BMP response element reporter, Attagene transcription factor profiling; actives raise or lower the signal. The procedure: ATG_CIS is a cell-based, multiplexed-readout assay that uses HepG2, a human liver cell line, with measurements taken at 24 hours after chemical dosing in a 24-well plate.ATG_BRE_CIS is one of 52 assay component(s) measured or calculated from the ATG_CIS assay. It is designed to make measurements of mRNA induction, a form of inducible reporter, as detected with fluorescence intensity signals by Reverse transcription polymerase chain reaction (RT-PCR) and Capillary electrophoresis technology.Data from the assay component ATG_BRE_CIS was analyzed into 1 assay endpoint. This assay endpoint, ATG_BRE_CIS, was analyzed with bidirectional fitting relative to DMSO as the negative control and baseline of activity. Using a type of inducible reporter, measures of mRNA for gain or loss-of-signal activity can be used to understand the reporter gene at the transcription factor-level as they relate to the gene SMAD1. Furthermore, this assay endpoint can be referred to as a primary readout, because this assay has produced multiple assay endpoints where this one serves a reporter gene function. To generalize the intended target to other relatable targets, this assay endpoint is annotated to the dna binding intended target family, where the subfamily is Smad protein.
Human liver HepG2 cells are transiently transfected with multiple reporter transcription units (MRTUs) in 6-well plates using FuGene 6 reagent (Roche; 3 ml FuGene/1 mg DNA). The MRTU constructs are regulated by a cis-regulating element (promoter). […] A major difference between the CIS and TRANS system is that in CIS activities of endogenous TFs are measured, whereas the TRANS assay evaluates changes in activities of exogenous, chimeric NR-Gal4 proteins. […] At the end of 24 hour incubation, total RNA was isolated using TriZol reagent (Invitrogen). The isolated RNA is then reverse-transcribed using oligo(dT) primer and Mo-MLV reverse transcriptase (Invitrogen) with DNAse I (Ambion) treatment for 30 min. The one-tenth of the produced cDNA was amplified by PCR using Taq DNA polymerase (Invitrogen) and two reporter sequence-specific primers. The PCR products were fluorescently labeled by primer extension with 6-arboxyfluorescein (6-FAM) 5'-labeled reporter sequence-specific primer (2 min at 95 C, 20 s at 68 C and 10 min at 72 C) and these products were digested with 5U of HpaI (New England Biolabs) for 2h at 37 C. The fragments were purified using Qiaquick PCR columns (Qiagen), analyzed on an ABI 3130xL genetic analyzer (Applied Biosystems) with peak positions identified by using a set of X-rhodamine (ROX)-labeled MapMarker1000 molecular weight standards (BioVentures). The raw capillary electrophoresis data was processed using Attagraph software (Attagene).
On to `CC(O)C(F)(F)C(F)(F)F` (stereo not given), for which the call was inactive.

Take `NNC(N)=S`: the compound was called inactive.

`O=c1ssc(Cl)c1Cl`: the outcome was inactive.

Take `Cc1cccc(N)c1`: the compound was classed as inactive.

`Nc1ccc(Sc2ccc(N)cc2)cc1`: the outcome was inactive.

As to `CCOC(=O)c1ccccc1C(=O)OCC`, the call was inactive.

For the compound `FC(F)(F)C(F)(C(F)(F)F)C(F)(F)C(F)(F)CC1CO1` (stereo not given), the compound was classed as inactive.

Consider `O=C(O)C(Cl)Cl`, for which the outcome was inactive.

With `CCCCC(CC)COP(=O)(Oc1ccccc1)Oc1ccccc1` (stereo not given), the AC50 was 21.4 µM (active).

Consider `O=S1(=O)OCC2C(CO1)C1(Cl)C(Cl)=C(Cl)C2(Cl)C1(Cl)Cl` (stereo not given), for which the outcome was inactive.

With `CNC(=O)Oc1ccc(N(C)C)c(C)c1`, the result was inactive.

Regarding `CSC(C)(C)C=NO`, the result was inactive.

In the case of `Cc1ccc(C(=O)Cl)cc1`, the outcome was inactive.

As for `Nc1cc2c3c(c1)C(c1ccccc1)=N[C@@H](NC(=O)c1cccnc1)C(=O)N3CC2`, the outcome was inactive.

With `CCOP(=S)(OCC)SCSc1ccc(Cl)cc1`, the compound was classed as inactive.

Take `O=[N+]([O-])c1ccccc1`: the outcome was inactive.

For `c1nc[nH]n1`, the compound was classed as inactive.

As for `CCCCOCCOP(=O)(OCCOCCCC)OCCOCCCC`, the result was inactive.

With `COC(=O)C(F)(F)C(F)(F)OC(F)(C(F)(F)F)C(F)(F)OC(F)=C(F)F` (stereo not given), the call was inactive.

Consider `Oc1ccc(I)cc1`, for which the compound was called inactive.

In the case of `ClC1=C(Cl)C2(Cl)C3C(Cl)C(Cl)CC3C1(Cl)C2(Cl)Cl` (stereo not given), the compound was called inactive.

With `CC(=O)c1ccc(-c2ccccc2)cc1`, the result was inactive.

As to `CCOc1ccc(C(C)(C)COCc2cccc(Oc3ccccc3)c2)cc1`, the compound was called inactive.

For the compound `Cc1ccc2c(c1N)C(=O)c1ccccc1C2=O`, the result was inactive.

Turning to `Clc1ccc(Oc2ccccc2)cc1`, the outcome was inactive.

For the compound `O=C(O)CF`, the compound was called inactive.

With `COP(N)(=S)OC`, the result was inactive.

`OCC1CO1` (stereo not given): the compound was classed as inactive.

For `c1cc2c3c(cccc3c1)CC2`, the outcome was inactive.

For the compound `O=C(CBr)OCc1ccccc1`, the compound was called inactive.

Turning to `OCC(F)(F)OC(F)(F)C(F)(F)OC(F)(F)C(F)(F)OC(F)(F)F`, the compound was called inactive.

For `Cc1ccc(N)cc1N`, the call was inactive.

Regarding `c1ccc2c(c1)Nc1ccccc1S2`, the AC50 is 41.7 µM (active).

`CC(C)(C)c1ccc(O)cc1`: the AC50 was 58.1 µM (active).

In the case of `CO/N=C(/C(=O)OC)c1ccccc1COc1ccccc1C`, the half-maximal activity concentration (AC50) was 27.7 µM (active).

`CC(Cl)CN(C)C` (stereo not given): the call was inactive.

For the compound `CCOP(=S)(OCC)SCS(=O)(=O)CC`, the result was inactive.

`C=CC(=O)OCC(F)(F)C(F)F`: the compound was called inactive.

Turning to `COP(=O)(CCC(=O)NCO)OC`, the result was inactive.

For the compound `Oc1ccccc1Br`, the call was inactive.
